Results reported in PubChem BioAssay (Tox21).
Where “and” joins values, the source holds several entries; their conditions need not be identical. Equal values may be shown once. Records with an inconclusive call do not appear. Entries that show only a call come without a potency. Some structures have more than one record in an assay (separate samples or runs), and their calls can disagree. Calls of active or inactive are those of the source. Unless noted, the call rests on the fitted dose curve.

What was measured:
[1] = Nuclear factor erythroid 2-related factor 2/antioxidant responsive element (Nrf2/ARE) small molecule agonists: qHTS cell viability counter screen in human keratinocytes (AID 1919968; active means well fitted cell-killing curve with a large enough effect in the repeat runs; further: nearly all actives have a fitted effect of over 55% in size; further: potency means the concentration at half of the fitted maximal effect)
Method in brief: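 After a 5 h attachment period, ARE-reporter keratinocytes were dosed with compounds in DMSO and then cultured 23 h at 37 C. Cell viability came from CellTiter-Fluor signal read after a further 1 h.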

[2] = Nuclear factor erythroid 2-related factor 2/antioxidant responsive element (Nrf2/ARE) small molecule agonists: luciferase reporter gene qHTS assay in human keratinocytes (AID 1919969); further: nearly all actives have a fitted effect of over 35% in size; further: potency means the concentration at half of the fitted maximal effect
[3] = G protein-coupled receptor (GPCR) small molecule agonists, calcium flux assay: HEK293 wild type cell line counter screen (AID 1920065)
Method in brief: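 Calcium-sensitive dye, loaded 1 h at 37 C into cells cultured 18 h, reports compound-evoked calcium release as fluorescence (Ex/Em 480/540), measured over 3 min. Agonist mode; 15-point titrations, triplicate.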

[4] = p53 small molecule agonists, cell-based qHTS assay with human liver microsomes (AID 1963577)
Method in brief: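 p53RE-bla reporter cells were pre-incubated 5 h at 37 C, then treated with compounds plus human liver microsomes (0.5 mg/mL final) and NADPH (0.5 mg/mL final) for 16 h at 37 C. Beta-lactamase activity was read by LiveBLAzer fluorescence after 2 h at room temperature.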

[5] = p53 small molecule agonists, cell-based qHTS assay with rat liver microsomes (AID 1963578)
Method in brief: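 p53RE-bla cells were exposed to compounds together with rat liver microsomes (0.5 mg/mL final) and NADPH (0.5 mg/mL final) for 16 h at 37 C, then read by LiveBLAzer beta-lactamase fluorescence after 2 h at room temperature.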

[6] = p53 small molecule agonists, cell-based qHTS assay with rat liver microsomes: qHTS cell viability counter screen (AID 1963580); further: nearly all actives have a fitted effect of over 45% in size; further: potency means the concentration at half of the fitted maximal effect
Method in brief: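 Intracellular ATP, by CellTiter-Glo luminescence, defines viability. HCT-116 p53RE-bla cells, 4,000 per well, were compound-treated in the presence of rat liver microsomes and NADPH for 16 h at 37 C.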

[7] = p53 small molecule agonists, cell-based qHTS assay: qHTS cell viability counter screen (AID 1963581); further: nearly all actives have a fitted effect of over 45% in size; further: potency means the concentration at half of the fitted maximal effect
Method in brief: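 Following 5 h attachment, HCT-116 p53RE-bla cells took up compound for 16 h at 37 C; the reporter was read with B/G FRET substrate (2 h RT), and viability then via CellTiter-Glo ATP luminescence.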

[8] = p53 small molecule agonists, cell-based qHTS assay (AID 1963582; active means well fitted activation curve with a large enough effect in the signal ratio in the repeat runs, not every such curve was filed as active; the % refers to the signal ratio)
Method in brief: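 In this cell-based concentration-response screen, a p53 response element drives beta-lactamase; cells received DMSO-borne compounds after 5 h culture and were incubated a further 16 h before FRET substrate development.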

[9] = cAMP Responsive Elements (CRE) small molecule antagonists, cell-based qHTS assay (AID 1963591; active means well fitted inhibition curve with a large enough effect in the signal ratio in the repeat runs, not every such curve was filed as active; the % refers to the signal ratio)
Method in brief: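 HEK293T cells carrying a CRE-driven beta-lactamase reporter receive compound and NKH477 (0.25 uM final) for 3 h. Fluorescence from LiveBLAzer B/G FRET substrate is read after 2 h at room temperature.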

[10] = target: Beta-2 adrenergic receptor (Homo sapiens) (UniProt P07550); test: Adrenergic beta2 receptor (ADRB2) small molecule antagonists, cell-based qHTS assay (AID 1963592); further: nearly all actives have a fitted effect of over 50% in size; further: potency means the concentration at half of the fitted maximal effect
Chain of Beta-2 adrenergic receptor (Homo sapiens) (P07550 whole entry, looked up): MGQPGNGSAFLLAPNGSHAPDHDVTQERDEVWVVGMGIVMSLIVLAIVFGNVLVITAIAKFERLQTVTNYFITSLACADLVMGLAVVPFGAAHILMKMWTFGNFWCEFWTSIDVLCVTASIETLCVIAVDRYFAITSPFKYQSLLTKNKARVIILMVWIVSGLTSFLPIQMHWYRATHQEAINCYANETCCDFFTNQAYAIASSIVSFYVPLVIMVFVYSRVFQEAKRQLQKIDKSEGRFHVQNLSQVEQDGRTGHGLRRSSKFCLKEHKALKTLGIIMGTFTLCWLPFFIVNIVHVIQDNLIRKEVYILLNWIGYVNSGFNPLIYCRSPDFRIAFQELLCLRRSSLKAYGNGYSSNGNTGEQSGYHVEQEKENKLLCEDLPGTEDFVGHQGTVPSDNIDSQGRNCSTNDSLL
Method in brief: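 Cells (CHO, stable ADRB2 overexpression) incubated 18-20hr at 37C; compounds added from DMSO; agonist mix (1nM isoproterenol, 100uM IBMX, 25uM Ro-20-1724) added; 0.5hr RT; d2-cAMP and anti-cAMP-cryptate added; 1hr RT; 665/615 nm read.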

[11] = target: Beta-2 adrenergic receptor (Homo sapiens) (UniProt P07550); test: Adrenergic beta2 receptor (ADRB2) small molecule agonists, cell-based qHTS assay (AID 1963593);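 further: CHO cells stably overexpressing human ADRB2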
Method in brief: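 CHO cells stably over-expressing ADRB2 were plated overnight at 37C, then dosed with compounds plus a stimulation mix containing 100uM IBMX and 25uM Ro-20-1724 for 0.5hr at room temperature. cAMP was measured by HTRF competition, 1hr.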

[12] = target: D(2) dopamine receptor (Homo sapiens) (UniProt P14416); test: Dopamine D2 receptor (DRD2) small molecule agonists, cell-based qHTS assay (AID 1963594); further: nearly all actives have a fitted effect of over 35% in size
Chain of D(2) dopamine receptor (Homo sapiens) (P14416 whole entry, looked up): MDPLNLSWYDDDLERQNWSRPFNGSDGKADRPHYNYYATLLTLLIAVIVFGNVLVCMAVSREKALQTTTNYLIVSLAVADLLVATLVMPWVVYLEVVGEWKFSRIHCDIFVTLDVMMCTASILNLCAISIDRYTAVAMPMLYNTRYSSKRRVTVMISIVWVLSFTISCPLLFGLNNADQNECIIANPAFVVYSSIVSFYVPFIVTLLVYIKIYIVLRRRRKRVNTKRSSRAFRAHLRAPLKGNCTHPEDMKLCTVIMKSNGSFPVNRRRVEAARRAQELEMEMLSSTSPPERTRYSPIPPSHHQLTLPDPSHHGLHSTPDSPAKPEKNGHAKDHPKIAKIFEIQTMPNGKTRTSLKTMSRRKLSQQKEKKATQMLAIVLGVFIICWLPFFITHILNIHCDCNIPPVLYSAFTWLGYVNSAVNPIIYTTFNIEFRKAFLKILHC
Method in brief: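 cAMP accumulation in DRD2-HEK293 cells measured by HTRF after 1 h detection; compounds added 10 min before NKH477 (200nM […]) forskolin-analogue stimulation, 30 min at room temperature, with Ro20-1724 present at 0.1 mM final.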

[13] = target: D(2) dopamine receptor (Homo sapiens) (UniProt P14416); test: Dopamine D2 receptor (DRD2) small molecule antagonists, cell-based qHTS assay (AID 1963595; active means well fitted inhibition curve with a large enough effect in the signal ratio in the repeat runs, with a control signal flat; the % refers to the signal ratio; further: potency means the concentration at half of the fitted maximal effect)
Method in brief: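 Human DRD2 antagonist qHTS measuring cAMP by HTRF. The cells are exposed to compound for 10 min, then to NKH477 (200 nM) and quinpirole (12 nM) for 30 min at RT, with Ro20-1724 (0.1 mM) present throughout.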

[14] = p53 small molecule agonists, cell-based qHTS assay with human liver microsomes: qHTS cell viability counter screen (AID 1963579); further: nearly all actives have a fitted effect of over 45% in size; further: potency means the concentration at half of the fitted maximal effect
Method in brief: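 p53RE-bla cells (4,000/well) were pre-incubated 5 h at 37 C, then given compounds in DMSO plus human liver microsomes (0.5 mg/mL final) and NADPH (0.5 mg/mL final) for 16 h at 37 C. Viability was read by CellTiter-Glo luminescence.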

[15] = target: 5-hydroxytryptamine receptor 2A (Homo sapiens) (UniProt P28223); test: 5-hydroxytryptamine receptor 2A (HTR2A) small molecule antagonists, cell-based qHTS assay (AID 1963586); further: nearly all actives have a fitted effect of over 45% in size; further: potency means the concentration at half of the fitted maximal effect
Chain of 5-hydroxytryptamine receptor 2A (Homo sapiens) (P28223 whole entry, looked up): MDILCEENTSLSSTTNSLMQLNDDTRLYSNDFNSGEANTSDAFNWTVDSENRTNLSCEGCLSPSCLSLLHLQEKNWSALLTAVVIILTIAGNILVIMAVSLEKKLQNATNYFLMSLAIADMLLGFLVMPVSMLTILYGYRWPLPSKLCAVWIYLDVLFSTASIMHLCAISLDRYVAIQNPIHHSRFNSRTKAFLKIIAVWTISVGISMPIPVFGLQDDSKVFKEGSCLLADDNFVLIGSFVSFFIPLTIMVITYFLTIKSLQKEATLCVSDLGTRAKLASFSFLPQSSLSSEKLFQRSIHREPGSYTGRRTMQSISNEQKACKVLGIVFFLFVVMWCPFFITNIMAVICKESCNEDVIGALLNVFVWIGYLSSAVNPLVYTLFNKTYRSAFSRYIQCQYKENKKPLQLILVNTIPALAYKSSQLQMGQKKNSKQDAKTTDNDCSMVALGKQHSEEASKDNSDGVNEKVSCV
Method in brief: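 Antagonist-mode intracellular calcium assay: DOI (4 nM) added after 5 min compound pre-incubation at room temperature to dye-loaded HTR2A-CHO cells. Fluorescence followed for 3 min, sampled every second.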

[16] = target: 5-hydroxytryptamine receptor 2A (Homo sapiens) (UniProt P28223); test: 5-hydroxytryptamine receptor 2A (HTR2A) small molecule agonists, cell-based qHTS assay (AID 1963587); further: nearly all actives have a fitted effect of over 30% in size
Method in brief: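 Kinetic calcium-flux fluorescence (2 min, 1 sec intervals) after compound addition in agonist mode. HTR2A-CHO cells were cultured 18 h, then dye-loaded 1 h at 37 C.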

[17] = target: Muscarinic acetylcholine receptor M1 (Homo sapiens) (UniProt P11229); test: Cholinergic receptor muscarinic 1 (CHRM1) small molecule antagonists, cell-based qHTS assay (AID 1963588); further: nearly all actives have a fitted effect of over 40% in size; further: potency means the concentration at half of the fitted maximal effect
Chain of Muscarinic acetylcholine receptor M1 (Homo sapiens) (P11229 whole entry, looked up): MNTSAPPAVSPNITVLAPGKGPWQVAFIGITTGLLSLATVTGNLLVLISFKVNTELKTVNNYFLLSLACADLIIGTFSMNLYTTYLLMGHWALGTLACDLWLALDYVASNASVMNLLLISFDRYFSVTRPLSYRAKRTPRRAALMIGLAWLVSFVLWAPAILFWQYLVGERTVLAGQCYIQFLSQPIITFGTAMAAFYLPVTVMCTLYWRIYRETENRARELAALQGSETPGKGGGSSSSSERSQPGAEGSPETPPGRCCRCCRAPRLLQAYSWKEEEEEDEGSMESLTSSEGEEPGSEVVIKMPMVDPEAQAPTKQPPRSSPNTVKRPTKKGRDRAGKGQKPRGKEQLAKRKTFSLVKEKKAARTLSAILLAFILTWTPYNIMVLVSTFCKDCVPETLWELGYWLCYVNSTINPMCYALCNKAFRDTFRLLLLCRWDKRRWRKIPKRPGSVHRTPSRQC
Method in brief: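 CHRM1-CHO calcium-flux assay, antagonist mode. Cells were seeded 18 h, dye-loaded 1 h at 37 C and given compound for 5 min at RT, then acetylcholine was added at 50nM. FDSS fluorescence was read 3 min; 15 concentrations, three runs.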

[18] = target: Muscarinic acetylcholine receptor M1 (Homo sapiens) (UniProt P11229); test: Cholinergic receptor muscarinic 1 (CHRM1) small molecule agonists, cell-based qHTS assay (AID 1963589); further: nearly all actives have a fitted effect of over 35% in size; further: potency means the concentration at half of the fitted maximal effect
Method in brief: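 Measures agonist-induced intracellular calcium rise. Stable human CHRM1 CHO line, 1 h dye load at 37 C, compounds from DMSO, kinetic fluorescence read.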

[19] = cAMP Responsive Elements (CRE) small molecule agonists, cell-based qHTS assay (AID 1963590)
Method in brief: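 A CRE-responsive beta-lactamase reporter in HEK 293T cells was used. Treatment ran 3 h at 37 C; detection used LiveBLAzer B/G FRET substrate for 2 h at room temperature.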

| SMILES | Potency [1] | Potency [2] | Potency [3] | Potency [4] | Potency [5] | Potency [6] | Potency [7] | Potency [8] | Potency [9] | Potency [10] | Potency [11] | Potency [12] | Potency [13] | Potency [14] | Potency [15] | Potency [16] | Potency [17] | Potency [18] | Potency [19] |
| --- | --- | --- | --- | --- | --- | --- | --- | --- | --- | --- | --- | --- | --- | --- | --- | --- | --- | --- | --- |
| Oc1c(Cl)cc(Cl)cc1Sc1cc(Cl)cc(Cl)c1O | 13.7 µM (active) and 31.1 µM (active) and 27.3 µM (active) | 6.13 µM (active) and inactive | inactive | inactive | inactive | 20.5 µM (active) and 46.5 µM (active) and inactive | 36.4 µM (active) and inactive | inactive | inactive | 55.4 µM (active) and inactive | inactive | inactive | inactive | – | – | – | – | – | – |
| CN(C)CCOC(C)(c1ccccc1)c1ccccn1 (centres undefined) | inactive | inactive | inactive | inactive | inactive | – | – | inactive | inactive | inactive | inactive | inactive | inactive | inactive | inactive | inactive | 18.8 µM (active) and 4.1 µM (active) | inactive | inactive |
| c1ccc2c(c1)ccc1ccccc12 | inactive | inactive | inactive | inactive | inactive | inactive | inactive | inactive | – | inactive | – | inactive | inactive | inactive | inactive | inactive | inactive | inactive | – |
| Cc1cccc(Nc2cc(Cl)nc(SCC(=O)O)n2)c1C | inactive | inactive | inactive | inactive | inactive | inactive | – | – | – | inactive | – | inactive | inactive | inactive | – | – | – | – | – |
| O=C(O)CCCCC1CCSS1 (centres undefined) | inactive | 5.44 µM (active) and inactive | inactive | inactive | inactive | inactive | inactive | inactive | – | inactive | inactive | inactive | inactive | – | – | – | – | – | inactive |
| C[C@]12CCC(=O)C=C1CC[C@@H]1[C@@H]2C(=O)C[C@@]2(C)[C@H]1CC[C@]2(O)C(=O)CO | inactive | inactive | inactive | inactive | inactive | – | – | inactive | – | – | inactive | inactive | inactive | 408 nM (active) and inactive | – | – | – | – | inactive |
| Cc1c(OCC(F)(F)F)ccnc1CS(=O)c1nc2ccccc2[nH]1 (centres undefined) | inactive | 24.3 µM (active) and 33.5 µM (active) | inactive | inactive | inactive | inactive | inactive | inactive | inactive | inactive | – | inactive | inactive | inactive | – | – | – | – | inactive |
| NC(=O)N/N=C/c1ccc([N+](=O)[O-])o1 | inactive | inactive and 30.6 µM (active) | inactive | inactive | inactive | inactive | inactive | inactive | inactive | inactive | – | inactive | inactive | inactive | inactive | inactive | inactive | inactive | inactive |
| CC(C)(Oc1ccc(Cl)cc1)C(=O)O | inactive | inactive | inactive | inactive | inactive | inactive | inactive | inactive | inactive | inactive | inactive | inactive | inactive | inactive | – | – | – | – | inactive |
| CCCCCNCCCCC | inactive | inactive | inactive | inactive | inactive | – | inactive | inactive | inactive | inactive | inactive | inactive | inactive | inactive | inactive | inactive | inactive | inactive | inactive |
| CC1(C)S[C@@H]2[C@H](NC(=O)COc3ccccc3)C(=O)N2[C@H]1C(=O)O | inactive | inactive | inactive | inactive | inactive | inactive | inactive | inactive | – | inactive | inactive | inactive | inactive | inactive | inactive | inactive | inactive | inactive | inactive |
| COc1cc([C@H]2Oc3cc([C@H]4Oc5cc(O)cc(O)c5C(=O)[C@@H]4O)ccc3O[C@@H]2CO)ccc1O | inactive | inactive | inactive | inactive | inactive | inactive | inactive | inactive | – | inactive | – | inactive | inactive | inactive | inactive | inactive | inactive | inactive | – |
| Cc1ccc([N+](=O)[O-])cc1N | inactive | inactive | inactive | inactive | inactive | – | inactive | inactive | inactive | inactive | inactive | inactive | inactive | inactive | inactive | inactive | inactive | inactive | inactive |
| CC(=O)NS(=O)(=O)c1ccc(N)cc1 | inactive | inactive | inactive | inactive | inactive | inactive | inactive | inactive | inactive | inactive | – | – | inactive | inactive | inactive | inactive | inactive | inactive | inactive |
| CCCCCCCCCCCCN | inactive and 30.6 µM (active) | inactive | inactive | inactive | inactive | inactive | inactive | inactive | – | inactive | inactive | inactive | inactive and 43.3 µM (active) | – | 5.94 µM (active) and inactive | – | inactive | inactive and 24.5 µM (active) | – |
